PubChem BioAssay (Tox21)
Records with an inconclusive call do not appear. Active and inactive are the calls of the source. Calls follow the shape of the dose curve; as a rule, active = well fitted inhibition curve with a large enough effect in the signal ratio in the repeat runs (not every such curve was filed as active); inconclusive = weak or mixed curves, or effect the other way; inactive = no such curve, though single readings can be large or run the other way; the % refers to the signal ratio.

Each compound was assayed against Peroxisome proliferator-activated receptor delta (Homo sapiens) (UniProt Q03181) (assay: qHTS assay to identify small molecule antagonists of the peroxisome proliferator-activated receptor delta (PPARd) signaling pathway (AID 743215;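 also: cells stimulated with agonist L165041 at 300 nM final during compound exposure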)). Settings: HEK293H PPARd-UAS-bla, beta-lactamase FRET ratio, antagonist, 17 h; series mostly up to 62 µM; ratio activity, negative = inhibition: at the top concentration.
Peroxisome proliferator-activated receptor delta (Homo sapiens), sequence (Q03181 whole entry, looked up): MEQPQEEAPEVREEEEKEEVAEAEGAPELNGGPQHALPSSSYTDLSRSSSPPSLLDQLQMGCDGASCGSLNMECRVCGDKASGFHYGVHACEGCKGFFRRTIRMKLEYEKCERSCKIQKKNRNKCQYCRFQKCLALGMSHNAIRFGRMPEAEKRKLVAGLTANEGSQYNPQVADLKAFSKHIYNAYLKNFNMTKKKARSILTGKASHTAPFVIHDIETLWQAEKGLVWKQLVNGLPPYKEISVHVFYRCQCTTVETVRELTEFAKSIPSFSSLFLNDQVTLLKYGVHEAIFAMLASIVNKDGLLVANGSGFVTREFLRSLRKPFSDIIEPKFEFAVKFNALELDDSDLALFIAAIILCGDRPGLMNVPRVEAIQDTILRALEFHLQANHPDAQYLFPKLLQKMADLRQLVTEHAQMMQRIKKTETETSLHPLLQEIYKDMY
Excerpt: U.S. Tox21 Program National Center for Advancing Translational Sciences [NCATS] NIH Chemical Genomics Center [NCGC] U.S. Environmental Protection Agency [EPA] National Institutes of Environmental Health Sciences [NIEHS] National Toxicology Program [NTP] U.S. Food and Drug Administration [FDA] Tox21 Assay Overview: The peroxisome proliferator-activated receptors (PPARs) are lipid-activated transcription factors of the nuclear receptor superfamily with three distinct subtypes namely PPAR alpha, PPAR delta (PPARd) and PPAR gamma. All these subtypes heterodimerizes with Retinoid X receptor (RXR) and have different physiological functions. […] To identify the compounds that inhibit PPAR-delta signaling, GeneBLAzer PPAR delta UAS-bla HEK293H cell line (Invitrogen, Carlsbad, CA, USA) containing a beta-lactamase reporter gene under the control of an Upstream Activator Sequence (UAS) was used to screen the Tox21 compound library.
Tox21 Assay Protocol Summary: PPARd-bla cells were dispensed at 3000 cells/5uL/well in 1536-well black wall/clear bottom plates using a Multidrop Combi (Thermo Fisher Scientific, Waltham, MA) dispenser. After the assay plates were incubated at 37 C and 5% CO2 for 5 h, 23 nL of compounds dissolved in DMSO, positive controls or DMSO only was transferred to the assay plate by a Pintool station (Kalypsys, San Diego, CA), followed by addition of 1ul L165041 (300 nM, final concentration in the wells). The assay plates were incubated at 37 C for 17 h, and then 1 uL of LiveBLAzerTM B/G FRET substrate was added using a Bioraptr Flying Reagent Dispenser (FRD) workstation (Beckman Coulter, Indianapolis, IN, USA). The assay plates were incubated at room temperature for 2 h and fluorescence intensity was measured by an Envision plate reader (PerkinElmer, Shelton, CT).
% is scaled to controls: 0 for no effect and ±100 for the full control effect.

Structure (SMILES)	ratio activity, negative = inhibition
Cc1ccccc1N=Nc1ccc(N=Nc2c(O)ccc3ccccc23)c(C)c1	-9.35% (inactive)
Cc1ccc2c(ccc3ccccc32)c1	-7.15% [at 80.4 µM] (inactive)
O=C(O)c1cccc(N(Cc2cccnc2)c2ccc(OC(F)F)c(OC(F)F)c2)c1	-18.5% (inactive)
CC(C(=O)O)c1ccc(C(=O)c2ccccc2)s1 (stereo not given)	-0.671% (inactive)
C1=Cc2ccccc2C1	-8.16% (inactive)
FC(F)(F)C(F)(F)C(F)(F)C(F)(F)C(F)(F)C(F)(F)CCI	12.1% (inactive)
OC(CCN1CCCCC1)(c1ccccc1)C1CCCCC1 (stereo not given)	-9.94% (inactive)
CC(C)(C)C1CCCCC1O (stereo not given)	-8.06% (inactive)
OCCC1CCCCN1 (stereo not given)	-3.03% [at 80.4 µM] (inactive)
C=CC(=O)OCCOC(=O)CCC(=O)O	2.53% (inactive)
CC[C@@H]1C[C@H](N(Cc2cc(C(F)(F)F)cc(C(F)(F)F)c2)C(C)=O)c2cc(C(F)(F)F)ccc2N1C(=O)OC(C)C	-0.0329% (inactive)
CCOC(=O)C1=NN(c2ccccc2)C(=O)C1	6.58% (inactive)
C1CCC2OC2C1 (stereo not given)	8.19% [at 80.4 µM] (inactive)
NCCCN(CCO)CCO	3.98% (inactive)
NC(=S)N/N=C/c1cccnc1	2.35% (inactive)
CCCCCCCCCC(=O)OCC	2.5% (inactive)
CN(C)CCCOc1nn(Cc2ccccc2)c2ccccc12	-19.9% (inactive)
Cc1cc(O)ccc1N	-10.2% [at 80.4 µM] (inactive)
COc1cc(C(C)(C)C)c(O)c(C(C)(C)C)c1	7.43% (inactive)
C#CCOC(=O)[C@@H](C)Oc1ccc(Oc2ncc(Cl)cc2F)cc1	7.5% (inactive)

Structure (SMILES)	ratio activity, negative = inhibition
N=C(N=C(N)N)N1CCOCC1	0.986% (inactive)
N#CCc1cccc(C(F)(F)F)c1	-20.9% (inactive)
Nc1ccc(C(=O)N2CC3CC(CN(Cc4ccccc4)C3)C2)cc1	1.65% (inactive)
CC(C)c1ccccc1C(C)C	5.82% (inactive)
Cc1occc1S	-2.05% (inactive)
CC(C)(C)c1cc(CCC(=O)OCC(COC(=O)CCc2cc(C(C)(C)C)c(O)c(C(C)(C)C)c2)(COC(=O)CCc2cc(C(C)(C)C)c(O)c(C(C)(C)C)c2)COC(=O)CCc2cc(C(C)(C)C)c(O)c(C(C)(C)C)c2)cc(C(C)(C)C)c1O	-5.88% [at 28.9 µM] (inactive)
CCCCOC(=O)c1ccccc1C(=O)OCC(CC)CCCC (stereo not given)	-17.9% (inactive)
Cn1c(N)nc2nc[nH]c2c1=O	1.39% (inactive)
N#Cc1cc2ccccc2c2ccccc12	-10.4% [at 80.4 µM] (inactive)
O=C(CC(=O)c1ccccc1)c1ccccc1	0.329% [at 80.4 µM] (inactive)
CC(O)C1CCCCC1 (stereo not given)	11.7% (inactive)
Cc1ccc(C(N)=O)cc1N	15.4% (inactive)
CNS(=O)(=O)Cc1ccc2[nH]cc(CCN(C)C)c2c1	1.82% (inactive)
CCCC(C)C	2.61% [at 80.4 µM] (inactive)
COC(=O)C(C)=O	-22% [at 80.4 µM] (inactive)
CCOC(=O)CC(=O)c1cc(F)c(Cl)nc1Cl	-10.2% [at 80.4 µM] (inactive)
CN1CCN(C2=Nc3ccccc3Sc3ccc(Cl)cc32)CC1	-19.3% (inactive)
CC(=O)OC/C=C/c1ccccc1	-7.18% (inactive)
CCOC(=S)SSC(=S)OCC	-10.4% (inactive)
CCCc1ccccc1	5.66% (inactive)
